For 40 sequences, binding signal results are on record in PMC7862700, “An all-to-all approach to the identification of sequence-specific readers for epigenetic DNA modifications on cytosine”.

For the first test, the target named is ELF4 (Homo sapiens, UniProt Q99607 1-663). Kind of test: DAPPL (digital affinity profiling via proximity ligation, sequencing); 10 mM Tris-HCl pH 7.5, 50 mM NaCl, 1 mM DTT, 4% glycerol, room temperature, 30 min; GST-TFs on glutathione beads, 16-mer random dsDNA library, 0.1% formaldehyde crosslink after washing; high values mean tight binding. The note with it: protein: recombinant; tags: N-terminal GST; dsDNA, one strand shown. The method in brief: (§1)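 Beads coated with glutathione captured GST-fused human transcription factors that had been expressed in yeast, and the factors were then given DNA barcodes and pooled with a tag-only sample. The pools were incubated with 200 nmole of a random double-stranded 16-mer DNA library in Tris/NaCl/DTT/glycerol buffer for 30 min at room temperature, washed, crosslinked with 0.1% formaldehyde and proximity-ligated with BsaI/T4 ligase at 37 °C for 1 h. PCR amplification and Illumina NextSeq500 sequencing came last. Binding signal is each hexamer's read frequency for a factor divided by its frequency for the tag-only sample.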
Sequence of ELF4 (Q99607 whole entry, the tested form may be a part): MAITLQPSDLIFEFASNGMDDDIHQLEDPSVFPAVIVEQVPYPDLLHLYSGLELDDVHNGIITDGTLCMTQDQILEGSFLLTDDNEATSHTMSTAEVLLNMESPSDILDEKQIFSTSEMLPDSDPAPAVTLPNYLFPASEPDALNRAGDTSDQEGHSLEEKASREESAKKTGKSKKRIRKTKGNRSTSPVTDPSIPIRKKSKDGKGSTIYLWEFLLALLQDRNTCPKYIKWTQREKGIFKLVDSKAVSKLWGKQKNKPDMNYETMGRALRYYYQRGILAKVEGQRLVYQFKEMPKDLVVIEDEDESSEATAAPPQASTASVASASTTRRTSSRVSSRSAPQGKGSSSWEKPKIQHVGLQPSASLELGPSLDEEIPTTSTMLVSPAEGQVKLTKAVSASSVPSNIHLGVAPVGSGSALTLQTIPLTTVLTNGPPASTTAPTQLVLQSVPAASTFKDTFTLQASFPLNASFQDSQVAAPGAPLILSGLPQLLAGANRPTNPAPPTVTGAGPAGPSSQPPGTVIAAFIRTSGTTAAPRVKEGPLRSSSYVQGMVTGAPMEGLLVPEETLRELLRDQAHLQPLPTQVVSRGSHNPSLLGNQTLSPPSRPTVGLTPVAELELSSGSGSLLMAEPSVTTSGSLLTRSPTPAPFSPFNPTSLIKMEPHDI
For the sequence TTGTAT, the binding signal was 1.35 fold enrichment (6-mer frequency, TF over GST control).

For the sequence ATGACC, the binding signal is 1.66 fold enrichment (6-mer frequency, TF over GST control).

Consider AATGCC, for which the binding signal was 1.21 fold enrichment (6-mer frequency, TF over GST control).

For the sequence TACTAT, the binding signal is 1.35 fold enrichment (6-mer frequency, TF over GST control).

Consider TATTCC, for which the binding signal was 1.62 fold enrichment (6-mer frequency, TF over GST control).

On to TTTCTA, for which the binding signal was 1.33 fold enrichment (6-mer frequency, TF over GST control).

As for TCTCTA, the binding signal was 1.25 fold enrichment (6-mer frequency, TF over GST control).

Consider CCGAAC, for which the binding signal was 1.26 fold enrichment (6-mer frequency, TF over GST control).

On to CTGCGA, for which the binding signal is 1.28 fold enrichment (6-mer frequency, TF over GST control).

Consider GTATCC, for which the binding signal is 1.85 fold enrichment (6-mer frequency, TF over GST control).

With TCCTTC, the binding signal was 2.08 fold enrichment (6-mer frequency, TF over GST control).

As for TTAACC, the binding signal is 1.32 fold enrichment (6-mer frequency, TF over GST control).

For the sequence ATTATA, the binding signal is 1.24 fold enrichment (6-mer frequency, TF over GST control).

As to TCATTC, the binding signal is 1.26 fold enrichment (6-mer frequency, TF over GST control).

With AAGTTC, the binding signal was 1.35 fold enrichment (6-mer frequency, TF over GST control).

For TGCTTC, the binding signal was 1.98 fold enrichment (6-mer frequency, TF over GST control).

Turning to ACAATC, the binding signal is 1.11 fold enrichment (6-mer frequency, TF over GST control).

Consider TTTCCG, for which the binding signal was 3.35 fold enrichment (6-mer frequency, TF over GST control).

Take GATGGC: the binding signal is 1.4 fold enrichment (6-mer frequency, TF over GST control).

In the case of TCCCAT, the binding signal is 1.29 fold enrichment (6-mer frequency, TF over GST control).

The target of another test is T1, ELK4 (Homo sapiens, UniProt P28324-2 1-405).
T1 sequence: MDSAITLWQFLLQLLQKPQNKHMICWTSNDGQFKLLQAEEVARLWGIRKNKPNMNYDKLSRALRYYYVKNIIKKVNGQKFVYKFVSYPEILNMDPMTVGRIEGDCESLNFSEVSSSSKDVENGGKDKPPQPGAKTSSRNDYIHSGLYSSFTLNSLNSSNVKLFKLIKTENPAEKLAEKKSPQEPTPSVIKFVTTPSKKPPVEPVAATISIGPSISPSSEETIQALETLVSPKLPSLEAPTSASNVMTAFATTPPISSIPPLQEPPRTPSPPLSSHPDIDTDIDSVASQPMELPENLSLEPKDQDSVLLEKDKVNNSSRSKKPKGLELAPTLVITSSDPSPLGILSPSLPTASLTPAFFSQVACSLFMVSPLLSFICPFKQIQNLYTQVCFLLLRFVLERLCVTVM
Described as above. The note with it: protein: recombinant; tags: N-terminal GST; dsDNA, one strand shown. The method in brief: as §1
In the case of GACTCT, the binding signal is 1.28 fold enrichment (6-mer frequency, TF over GST control).

For TTCAAG, the binding signal was 1.32 fold enrichment (6-mer frequency, TF over GST control).

With GCTTTG, the binding signal is 1.22 fold enrichment (6-mer frequency, TF over GST control).

For TCACCT, the binding signal is 1.12 fold enrichment (6-mer frequency, TF over GST control).

Consider TGTTGC, for which the binding signal was 1.37 fold enrichment (6-mer frequency, TF over GST control).

With CCTTAA, the binding signal is 1.27 fold enrichment (6-mer frequency, TF over GST control).

As for ACTTCC, the binding signal is 6.63 fold enrichment (6-mer frequency, TF over GST control).

Consider TGTTAA, for which the binding signal is 1.16 fold enrichment (6-mer frequency, TF over GST control).

Consider TTACTA, for which the binding signal is 1.32 fold enrichment (6-mer frequency, TF over GST control).

For GATTCC, the binding signal was 1.13 fold enrichment (6-mer frequency, TF over GST control).

As for TTACTC, the binding signal was 1.34 fold enrichment (6-mer frequency, TF over GST control).

AAGTAA: the binding signal was 1.19 fold enrichment (6-mer frequency, TF over GST control).

Consider ATCTGG, for which the binding signal is 1.31 fold enrichment (6-mer frequency, TF over GST control).

For the sequence GAAATC, the binding signal is 1.31 fold enrichment (6-mer frequency, TF over GST control).

Turning to AACCCT, the binding signal is 1.24 fold enrichment (6-mer frequency, TF over GST control).

For the sequence TCTCAC, the binding signal was 1.35 fold enrichment (6-mer frequency, TF over GST control).

Consider TTTAAA, for which the binding signal was 1.37 fold enrichment (6-mer frequency, TF over GST control).

With CTATGC, the binding signal is 1.38 fold enrichment (6-mer frequency, TF over GST control).

As for CATCCT, the binding signal was 1.51 fold enrichment (6-mer frequency, TF over GST control).

Consider TCTTTG, for which the binding signal was 1.2 fold enrichment (6-mer frequency, TF over GST control).

Regarding TTGTAT, the binding signal was 1.43 fold enrichment (6-mer frequency, TF over GST control).

For the sequence ATGACC, the binding signal is 1.54 fold enrichment (6-mer frequency, TF over GST control).

Regarding AATGCC, the binding signal was 1.16 fold enrichment (6-mer frequency, TF over GST control).

Take TACTAT: the binding signal is 1.33 fold enrichment (6-mer frequency, TF over GST control).

On to TATTCC, for which the binding signal was 1.44 fold enrichment (6-mer frequency, TF over GST control).

On to TTTCTA, for which the binding signal is 1.34 fold enrichment (6-mer frequency, TF over GST control).

For TCTCTA, the binding signal was 1.22 fold enrichment (6-mer frequency, TF over GST control).

For CCGAAC, the binding signal was 1.25 fold enrichment (6-mer frequency, TF over GST control).

In the case of CTGCGA, the binding signal was 1.08 fold enrichment (6-mer frequency, TF over GST control).

Regarding GTATCC, the binding signal was 1.74 fold enrichment (6-mer frequency, TF over GST control).

Take TCCTTC: the binding signal is 2.04 fold enrichment (6-mer frequency, TF over GST control).

On to TTAACC, for which the binding signal was 1.31 fold enrichment (6-mer frequency, TF over GST control).

Consider ATTATA, for which the binding signal is 1.29 fold enrichment (6-mer frequency, TF over GST control).

For the sequence TCATTC, the binding signal is 1.34 fold enrichment (6-mer frequency, TF over GST control).

With AAGTTC, the binding signal is 1.41 fold enrichment (6-mer frequency, TF over GST control).

TGCTTC: the binding signal is 2.01 fold enrichment (6-mer frequency, TF over GST control).

As to ACAATC, the binding signal was 1.15 fold enrichment (6-mer frequency, TF over GST control).

In the case of TTTCCG, the binding signal was 2.97 fold enrichment (6-mer frequency, TF over GST control).

On to GATGGC, for which the binding signal is 1.3 fold enrichment (6-mer frequency, TF over GST control).

As for TCCCAT, the binding signal was 1.27 fold enrichment (6-mer frequency, TF over GST control).
